Test results as given in PubChem BioAssay (Tox21).
Inconclusive results are not listed. Active and inactive are the calls of the source. Unless noted, the call rests on the fitted dose curve; in most records, active means well fitted curve in the direction sought with a large enough effect in the repeat runs; inconclusive means weak or mixed curves; inactive means no such curve, though single readings can be large; an effect the other way counts as inactive or inconclusive.

Experiments:
[1] = target: Progesterone receptor (Homo sapiens) (UniProt P06401); test: qHTS assay to identify small molecule agonists of the progesterone receptor (PR) signaling pathway (AID 1346784; calls by dose curve; further: nearly all actives have a fitted effect of over 30% in size; further: potency means the concentration at half of the fitted maximal effect)
How it was run: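 Using charcoal-stripped serum (2%) to limit endogenous steroids, PR-UAS-bla HEK 293T cells received compounds for 16 hr at 37C after 6 hr plating; beta-lactamase FRET fluorescence was recorded following 2 hr substrate loading at room temperature.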

[2] = target: Progesterone receptor (Homo sapiens) (UniProt P06401); test: qHTS assay to identify small molecule antagonists of the progesterone receptor (PR) signaling pathway (AID 1346795; active means well fitted inhibition curve with a large enough effect in the signal ratio in the repeat runs, not every such curve was filed as active; the % refers to the signal ratio; further: potency means the concentration at half of the fitted maximal effect)
How it was run: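 Inhibition of R5020-induced (1 nM final) beta-lactamase reporter signal in PR-UAS-bla HEK293T cells was scored by FRET fluorescence after overnight (16 hr) compound treatment.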

[3] = qHTS assay to identify small molecule antagonists of the TGF-beta/Smad signaling pathway - cell viability counter screen (AID 1346824); further: nearly all actives have a fitted effect of over 50% in size
How it was run: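 Cytotoxicity counter-screen run in the same wells as the beta-lactamase Smad reporter read: CellTiter-Glo luminescence after 30 min at room temperature. HEK 293T SBE-bla cells had 5 hr compound exposure at 37 C with TGF-beta1 (0.25 ng/mL stock).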

[4] = qHTS assay to identify small molecule agonists of the TGF-beta/Smad signaling pathway - cell viability counter screen (AID 1346829); further: top concentration of the series differs between compounds; nearly all actives have a fitted effect of over 45% in size
How it was run: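 CellTiter-Glo luminescence readout; SBE-bla HEK 293T cells, overnight plating, compound 5 hr at 37 C/5% CO2, then bla substrate 2 hr RT, then CellTiter-Glo 30 min RT.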

[5] = qHTS assay to identify small molecule agonists of the TGF-beta/Smad signaling pathway (AID 1346859; active means well fitted activation curve with a large enough effect in the signal ratio in the repeat runs, not every such curve was filed as active; the % refers to the signal ratio; further: series mostly up to about 77 µM)
How it was run: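 Stable Smad binding element-beta-lactamase HEK 293T cells; 5 hr compound exposure at 37 C under 5% CO2; 2 hr room-temperature substrate step; fluorescence excited at 405 nm, collected at 460 nm and 530 nm.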

[6] = target: Thyrotropin-releasing hormone receptor (Homo sapiens) (UniProt P34981); test: qHTS assay to identify small molecule antagonists of the thyrotropin-releasing hormone receptor (TRHR) signaling pathway (AID 1346877; active means well fitted inhibition curve with a large enough effect in the repeat runs, not every such curve was filed as active; further: series mostly up to about 51 µM)
How it was run: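 Kinetic fluorescence (3 min, 1 s resolution) following stimulation with TRH at 1 nM final; HEK293 cells bearing human TRHR; 5 min compound preincubation at RT; concentration-response over 15 points, triplicates.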

[7] = target: Thyrotropin-releasing hormone receptor (Homo sapiens) (UniProt P34981); test: qHTS assay to identify small molecule agonists of the thyrotropin-releasing hormone receptor (TRHR) signaling pathway (AID 1346891; calls by dose curve;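 further: HEK293 cells expressing TRHR with calcium dye readout; series mostly up to about 58 µM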)
How it was run: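 In 1536-format, 1500 TRHR-Hek293 cells per well grew 18 h, took up calcium dye for 2 h at 37 °C, received compound, and were read kinetically; 15-point titrations, triplicates.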

[8] = qHTS assay to identify small molecule antagonists of the progesterone receptor (PR) signaling pathway - cell viability counter screen (AID 1346798); further: series mostly up to about 92 µM; nearly all actives have a fitted effect of over 50% in size
How it was run: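 ATP content as viability readout: CellTiter-Glo luminescence, 30 min room temperature, in PR-UAS-bla HEK293T cells after 16 hr compound/R5020 treatment at 37C and 5% CO2.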

[9] = qHTS assay to identify small molecule agonists of the progesterone receptor (PR) signaling pathway - cell viability counter screen (AID 1346799; calls by dose curve; further: nearly all actives have a fitted effect of over 45% in size; further: potency means the concentration at half of the fitted maximal effect)
How it was run: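 Cytotoxicity in PR-bla HEK293T cells: 16 h compound, 37C; CellTiter-Glo added post-FRET read; luminescence after 30 min RT.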

[10] = Human pregnane X receptor (PXR) small molecule agonists, qHTS cell viability counter screen (AID 1346977); further: nearly all actives have a fitted effect of over 50% in size; further: potency means the concentration at half of the fitted maximal effect
How it was run: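 Readout is CellTiter-Fluor fluorescence from PXR-Luc HepG2 cells. Plated cells rested 5hr, then were treated with compounds for 24hr at 37C and 5% CO2, with reagent present during the last hour.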
On the % scale 0 is the no-effect control and ±100 the full control effect.

Progesterone receptor (Homo sapiens), sequence (P06401 whole entry, looked up): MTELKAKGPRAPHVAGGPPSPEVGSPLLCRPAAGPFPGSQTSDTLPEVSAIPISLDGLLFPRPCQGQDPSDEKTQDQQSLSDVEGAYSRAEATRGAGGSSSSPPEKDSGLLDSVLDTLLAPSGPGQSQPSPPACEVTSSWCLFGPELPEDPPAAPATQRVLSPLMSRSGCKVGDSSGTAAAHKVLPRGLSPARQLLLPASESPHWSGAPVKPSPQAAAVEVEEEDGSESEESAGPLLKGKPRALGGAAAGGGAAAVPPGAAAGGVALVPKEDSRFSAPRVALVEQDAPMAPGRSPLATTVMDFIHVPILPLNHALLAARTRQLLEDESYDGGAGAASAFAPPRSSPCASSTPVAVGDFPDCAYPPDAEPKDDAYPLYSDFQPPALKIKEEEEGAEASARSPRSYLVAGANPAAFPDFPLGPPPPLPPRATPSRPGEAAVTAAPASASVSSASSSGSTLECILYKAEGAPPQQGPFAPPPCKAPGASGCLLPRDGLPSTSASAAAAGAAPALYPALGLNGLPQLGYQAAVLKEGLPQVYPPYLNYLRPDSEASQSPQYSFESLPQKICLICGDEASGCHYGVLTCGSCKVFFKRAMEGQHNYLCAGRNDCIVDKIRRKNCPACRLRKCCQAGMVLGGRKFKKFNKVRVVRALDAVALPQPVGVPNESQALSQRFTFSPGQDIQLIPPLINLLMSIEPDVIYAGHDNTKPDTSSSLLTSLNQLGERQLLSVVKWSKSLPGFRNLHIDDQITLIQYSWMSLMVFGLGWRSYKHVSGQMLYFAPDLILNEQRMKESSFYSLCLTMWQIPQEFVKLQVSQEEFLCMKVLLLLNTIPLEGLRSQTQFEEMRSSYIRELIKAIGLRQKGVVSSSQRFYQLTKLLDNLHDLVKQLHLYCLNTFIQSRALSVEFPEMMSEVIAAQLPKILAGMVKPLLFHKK
Thyrotropin-releasing hormone receptor (Homo sapiens), sequence (P34981 whole entry, looked up): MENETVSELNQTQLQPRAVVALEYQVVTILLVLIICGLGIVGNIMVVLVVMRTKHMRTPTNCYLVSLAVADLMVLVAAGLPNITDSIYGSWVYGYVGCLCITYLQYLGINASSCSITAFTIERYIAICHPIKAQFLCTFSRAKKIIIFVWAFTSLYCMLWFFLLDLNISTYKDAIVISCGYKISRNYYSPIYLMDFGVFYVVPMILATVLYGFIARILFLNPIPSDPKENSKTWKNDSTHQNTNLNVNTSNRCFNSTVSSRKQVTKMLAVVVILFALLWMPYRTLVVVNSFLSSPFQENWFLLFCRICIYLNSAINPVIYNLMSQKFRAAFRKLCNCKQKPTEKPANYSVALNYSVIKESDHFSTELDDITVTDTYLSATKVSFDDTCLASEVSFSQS

CNCCC(Oc1ccccc1OC)c1ccccc1 (stereo unspecified)
inactive: Potency [1] | Potency [2] | outcome [3] | outcome [4] | outcome [5] | outcome [6] | Potency [7]

O=C1C=CC(=O)O1
inactive: Potency [1] | Potency [8] | Potency [9] | outcome [3] | outcome [4] | outcome [5] | outcome [6] | Potency [7]

CN1CCN(c2c(F)cc3c(=O)c(C(=O)O)cn(CCF)c3c2F)CC1
inactive: Potency [1] | Potency [8] | Potency [9] | outcome [3] | outcome [5] | outcome [6] | Potency [7] | Potency [10]

CC(C)NC[C@@H](O)COc1cccc2ccccc12
inactive: Potency [1] | Potency [2] | outcome [3] | outcome [4] | outcome [5] | outcome [6] | Potency [7]

CCC(=O)c1ccc2c(c1)N(CCCN(C)C)c1ccccc1S2
inactive: Potency [1] | Potency [8] | Potency [9] | outcome [3] | outcome [4] | outcome [5] | outcome [6] | Potency [7]

O=C1CCCCCCCCCCC(=O)OCCO1
inactive: Potency [1] | Potency [2] | Potency [9] | outcome [4] | outcome [6] | Potency [7] | Potency [10]

CC1=CC(=O)CC(C)(C)C1=O
inactive: Potency [1] | Potency [8] | Potency [9] | outcome [3] | outcome [4] | outcome [5] | outcome [6] | Potency [7]

CC(=O)O[C@H]1CC[C@@]2(C)C(=CC[C@@H]3[C@@H]2CC[C@]2(C)C(C(C)=O)=CC[C@@H]32)C1
inactive: Potency [1] | Potency [8] | Potency [9] | outcome [4] | outcome [6] | Potency [7] | Potency [10]

CC1=C2[C@H](/C=C(\C)C(=O)O)CC[C@@H](C)[C@H]2CC1
inactive: Potency [1] | Potency [8] | Potency [9] | outcome [4] | outcome [6] | Potency [7] | Potency [10]

C=Cc1ccccc1
inactive: Potency [1] | Potency [2] | Potency [9] | outcome [5] | Potency [10]

C[C@@H]1CN(c2c(F)c(F)c3c(=O)c(C(=O)O)cn(C4CC4)c3c2F)C[C@H](C)N1
inactive: activation [1] 4.11% [at 19 µM] | activity change, negative = inhibition [2] 6.07% [at 18.9 µM] | viability change, negative = cytotoxic [3] 0.903% [at 15.8 µM] | activity change, negative = cytotoxicity [4] -0.146% [at 15.8 µM] | activity, negative = inhibition [6] -3.72% [at 10.5 µM] | activation [7] 0.0488% [at 11.8 µM] | activity change, negative = cytotoxicity [10] 6.01% [at 19 µM]

C1CSCCS1
inactive: Potency [1] | Potency [8] | Potency [9] | outcome [3] | outcome [4]

OCCN(CCO)CCN(CCO)CCO
inactive: Potency [1] | Potency [9] | outcome [3] | outcome [4] | outcome [5] | outcome [6] | Potency [7]

CCC/C=C/CO
inactive: Potency [1] | Potency [2] | outcome [3] | outcome [5] | outcome [6] | Potency [7] | Potency [10]

O=C(C(Cl)Cl)N1CCOC12CCCCC2
active: Potency [10] 61.1 µM
inactive: Potency [1] | Potency [8] | Potency [9] | outcome [3] | outcome [5] | outcome [6] | Potency [7]

CC(C)CC(=O)OCc1ccccc1
inactive: Potency [1] | Potency [8] | Potency [9] | outcome [3] | outcome [4] | outcome [5] | outcome [6] | Potency [7]

Cc1ccccc1C(=O)Nc1ccc(C(=O)N2CCCC(O)c3cc(Cl)ccc32)c(C)c1 (stereo unspecified)
inactive: Potency [1] | Potency [8] | outcome [3] | outcome [4] | outcome [5] | outcome [6] | Potency [7] | Potency [10]

NC(=O)Cc1cccc(C(=O)c2ccccc2)c1N
inactive: Potency [1] | Potency [2] | outcome [3] | outcome [4] | outcome [5]

C=CCCC=C
inactive: Potency [8] | Potency [9] | outcome [3] | outcome [4] | outcome [5] | outcome [6] | Potency [7] | Potency [10]
active: Potency [1] 19.9 µM

CC1(C)O[C@@H]2C[C@H]3[C@@H]4CCC5=CC(=O)CC[C@]5(C)[C@@]4(F)[C@@H](O)C[C@]3(C)[C@]2(C(=O)CCl)O1
inactive: Potency [2] | Potency [8] | Potency [9] | outcome [3] | outcome [4] | outcome [5] | Potency [10]

O=C1N(c2ccccc2)c2ccccc2C1(Cc1ccncc1)Cc1ccncc1
inactive: Potency [1] | Potency [9] | outcome [6] | Potency [7]

CCCOc1ccc2c(c1)CC[C@@H]1[C@@H]2CC[C@]2(C)C(OC)CC[C@@H]12 (stereo partly specified)
inactive: Potency [8] | outcome [3] | outcome [4] | outcome [5] | outcome [6] | Potency [7]
active: Potency [2] 15 µM

CCCCCCC
inactive: Potency [1] | outcome [3] | outcome [4] | outcome [5] | outcome [6] | Potency [7]

O=C(O)c1cccc(Cl)c1Cl
inactive: Potency [8] | Potency [9] | outcome [4] | Potency [10]

CC1(C)C(=O)N(Cl)C(=O)N1Br
inactive: Potency [2] | Potency [9] | outcome [3] | outcome [4] | outcome [5] | outcome [6] | Potency [7] | Potency [10]

CCCCCCCCCCCCOCCOS(=O)(=O)O
active: Potency [9] 27.3 µM
inactive: Potency [1] | outcome [4] | outcome [5] | Potency [10]

CN1CCN(c2c(F)cc3c(=O)c(C(=O)O)cn4c3c2SCC4)CC1
inactive: Potency [2] | Potency [8] | Potency [9] | outcome [4] | outcome [5] | outcome [6] | Potency [7] | Potency [10]

NC(Cc1ccc(F)cc1)C(=O)O (stereo unspecified)
inactive: activation [1] 0.365% [at 8.39 µM] | activity change, negative = cytotoxicity [9] 1.93% [at 8.39 µM] | viability change, negative = cytotoxic [3] 18.5% [at 6.97 µM] | activity change, negative = cytotoxicity [4] 4.18% [at 6.97 µM] | activity, negative = inhibition [6] -1.45% [at 4.65 µM] | activation [7] 0.148% [at 5.23 µM]
